The text below walks through data of PubChem BioAssay AID623972 (The Scripps Research Institute Molecular Screening Center, 2012).

The structures appear in SMILES notation. Where “and” joins values, the source holds several entries; their conditions need not be identical. Equal entries are not always repeated. Calls of active or inactive are those of the source. The rule behind the calls is not given here. Bounds are passed on as bounds.

The assay in a line: compound-DNA interaction, EtBr readout – biochemical, fluorescence, ethidium bromide, artefact control for HCV NS3 helicase inhibitor project, late-stage follow-up (AID 623972). To be noted: DNA binding, ethidium bromide displacement fluorescence.
Regarding `Cc1cc(C(O)(c2ccc(Nc3ccccc3)cc2)c2ccc(Nc3ccc(S(=O)(=O)O)cc3)cc2)ccc1N` (stereo not drawn), the IC50 was 4 µM (active). In the case of `CCOc1ccc2c(NNC(=O)c3cnccn3)c3c(nc2c1)CCCC3`, the IC50 is > 100 µM (inactive). The figure for `Cc1cc2sc(-c3ccc4nc(-c5ccc(N)cc5)sc4c3)nc2cc1S(=O)(=O)O` is > 100 µM (inactive); for `Cc1ccc2nc(-c3ccc4nc(-c5ccc(N)cc5)sc4c3)sc2c1S(=O)(=O)O` it is > 100 µM (inactive). Then `CCN(CC)c1ccc(-c2nc3ccc(C)c(S(=O)(=O)O)c3s2)cc1`, with > 100 µM (inactive); and `COc1cccc2c(=O)c3cc(Cl)cc(C(=O)Nc4cc(Cl)ccn4)c3[nH]c12`, with > 100 µM (inactive). Then `Cc1ccc2nc(-c3ccc4nc(-c5ccc6nc(-c7ccc(N)cc7)sc6c5)sc4c3)sc2c1S(=O)(=O)O`, with 55 µM (active); and `Cc1cc2sc(-c3ccc(N)cc3)nc2cc1S(=O)(=O)O`, with > 100 µM (inactive); and `Cc1ccc2nc(-c3ccc4nc(-c5ccc6nc(-c7ccc(N)cc7)sc6c5)sc4c3)sc2c1S(=O)(=O)O` (tested in a mixture with another compound), with 73 µM (active).

For the compound `Cc1ccc2nc(-c3ccc4nc(-c5ccc6nc(-c7ccc8nc(-c9ccc(N)cc9)sc8c7)sc6c5)sc4c3)sc2c1S(=O)(=O)O`, the half-inhibitory concentration (IC50) was 15 µM (active) and 76 µM (active).

Regarding `CN1CCN(Cc2cc(CN3CCN(C)CC3)c(O)c(=O)c(CN3CCN(C)CC3)c2)CC1`, the half-maximal inhibitory concentration (IC50) was 31 µM (active). Then `Cc1ccc2nc(-c3ccc(N)cc3)sc2c1S(=O)(=O)O`, with > 100 µM (inactive); and `CCN(CC)c1ccc(-c2nc3ccc(-c4nc5ccc(C)c(S(=O)(=O)O)c5s4)cc3s2)cc1`, with > 100 µM (inactive).

Broadly, the IC50 is the concentration at which inhibition is half-maximal.
